We go through 64 compounds from ChEMBL document CHEMBL3988442, “University of Dundee, Small-Polar-MMV Screening Library” (2021).

SMILES strings stand for the structures. The whole screen tested about 48,000 compounds, of which about 13,000 (27%) showed an effect of 50% or more. Some of the results follow.

The subject of this experiment is Wolbachia pipientis. The experiment is described as follows: Anti-Wolbachia Cell-Based Screen. It counts as functional. Also noted: scale not given: in the data most compounds retested in dose-response had high values. The following applies: 5 µM.
Regarding `O=c1c2cnc(N3CCCC3)nc2ccn1-c1cccc(C(F)(F)F)c1`, the “Percent Effect” value is given as 0.9271%.

`Cc1noc(C(C)C)c1C(=O)NCCCN1CCC(C)CC1`: the “Percent Effect” value came to 80.48%. The same measure for `Cc1cc(=O)n(CC(=O)Nc2ccc(C(N)=O)cc2)nc1C`: 4.74%; for `CC(C)C(C)(C#N)NC(=O)Cn1nnc(-c2cc3ccccc3o2)n1` (centres undefined): -0.9006%; for `COc1cc(C)nc(N2CCN(C(=O)CCc3cscn3)CC2)n1`: -12.29%. On to `CCC[C@H]1CN(S(=O)(=O)c2cc(C)ccc2F)C[C@@H]1N`, for which the “Percent Effect” value is listed as -6.271%. The same measure for `O=C(Nc1cc(C(F)(F)F)c[nH]c1=O)c1ccco1`: -1.817%. The figure for `O=C(CCc1nccs1)N1CCN(c2ccccc2F)CC1` is -6.443%; for `CCn1cc(CN2CCC(C3CCN(C)CC3)CC2)cc1C#N` it is 8.542%.

`CC(C)(C)CN1CCOC[C@H]1c1nc(-c2cccc(F)c2)c[nH]1`: the “Percent Effect” value is 4.483%. The figure for `CCc1nnc2ccc(NCC3(N4CCCCC4)CCOCC3)nn12` is -22.71%; for `CC(NC(=O)Nc1nnc(-c2ccccn2)s1)C(=O)OC(C)(C)C` (centres undefined) it is 4.269%; for `CCOCc1ncn2c1CN(C(=O)c1ccoc1)CC2` it is -9.138%. The figure for `Cc1cn2nc(N3CCCC3Cn3nc(C)nc3C)sc2n1` (centres undefined) is 128.5%; for `COc1ccc(CNC(=O)C2=NN(c3ccc(C)cc3)C(=O)CN2)cc1` it is -36.41%; for `CCN(Cc1ccc(C)o1)C(=O)C(C)n1ccnc1C(C)C` (centres undefined) it is 103.3%. The same measure for `Cc1cnn(CC(C)NCc2csc(-c3ccco3)n2)c1` (centres undefined): 6.093%; for `CC(C)c1nc(C2CCCN2Cc2ccn(C)c(=O)c2)no1` (centres undefined): -1.235%; for `CCN(CC(O)c1ccc(C)cc1)C(=O)NC(C)C` (centres undefined): 91.44%.

Turning to `O=C(Nc1ccc(CCN2CCSCC2)cc1)NC1CC1`, the “Percent Effect” value is listed as -3.133%.

With `Cc1ccnc(N2C[C@@H]3CC[C@H](C2)N(CC2CCC2)C3=O)n1`, the “Percent Effect” value was 15.62%. The same measure for `O=C(NC1(c2nccs2)CCCC1)c1cc(C2CC2)[nH]n1`: -18.19%.

For the compound `COc1ccccc1CN1C(=O)O[C@@H]2CN(C(C)C)C[C@@H]21`, the “Percent Effect” value was determined as 11.8%.

As for `O=S(=O)(c1ccc(F)cc1Cl)N1CCCC1c1ccncc1` (centres undefined), the “Percent Effect” value is reported as 106.2%. Regarding `Cc1ccc(CNC(=O)Nc2nccs2)cn1`, the “Percent Effect” value was 93.38%. The figure for `N#Cc1ccccc1N1CCCN(CC(=O)Nc2ccc(Cl)cn2)CC1` is -6.971%; for `CCNc1cc2c(nn1)CCN(C(=O)c1ccc3cc[nH]c3c1)C2` it is 0.8681%; for `CC(C)C(=O)N1CCCC(Cc2cccnc2)C1` (centres undefined) it is 104.6%. The figure for `Cc1nnc2ccc(N3CCN(CCc4ccccn4)CC3)nn12` is 75.62%; for `Cc1nn(CCn2ccnc2-c2cc3n(n2)CCCNC3)c(C)c1Cl` it is 1.548%; for `CC(C)N1CCCn2c(nc(CNC(=O)c3nccn3C)cc2=O)C1.O=C(O)C(F)(F)F.O=C(O)C(F)(F)F` it is -1.312%. The figure for `Cc1ncsc1C(=O)N1CCCC(n2cncn2)C1` (centres undefined) is 88.89%; for `COCCOc1ccnc(-c2noc([C@@H]3CCCN3C(C)C)n2)c1` it is -15.24%.

On to `CCc1nc2n(n1)CC(NCc1cc3ccccc3o1)CC2` (centres undefined), for which the “Percent Effect” value is given as -28.44%. For the compound `O=C(CCc1nccs1)N1CCCC(N2CCNC2=O)C1` (centres undefined), the “Percent Effect” value stood at -19.11%. On to `CCn1cc(CN(C)S(=O)(=O)c2ccc(NC(C)=O)cc2)cn1`, for which the “Percent Effect” value was found to be 5.791%. As for `COc1ccccc1NC(=O)CSC1CCc2ccccc2NC1=O` (centres undefined), the “Percent Effect” value was 14.42%. The figure for `NC(=O)N1CCCC(C(=O)NCCOc2ccc(F)cc2F)C1` (centres undefined) is -7.563%; for `CN(Cc1ccsc1)C(=O)Nc1cccnc1N1CCCC1` it is 3.447%. The same measure for `Cc1nnsc1C(=O)NCc1cccnc1N(C)Cc1ccccc1`: -7.662%; for `COc1cccc(CN2CCN(C(=O)CN3CCOCC3)CC2)n1`: -0.8074%.

In the case of `CN1CCCN(c2nccc(-c3cc(C(=O)O)ccn3)n2)CC1`, the “Percent Effect” value is reported as -0.2127%. Turning to `CCNc1cc2c(nn1)CCN(C(=O)c1cc3ccccc3[nH]c1=O)C2`, the “Percent Effect” value is given as -5.583%. The same measure for `CC(C)Nc1cccc(C(=O)NCC(O)c2cccc(F)c2)c1` (centres undefined): -13.04%; for `O=c1[nH]c(NC2CCCC2)nc2nccc(-c3ccsc3)c12`: -12.83%. The same measure for `NC1(CN2CCOCC2)CCCCC1`: 80.74%; for `Cc1cc(C(=O)N2CCCC(n3cncn3)C2)c(C)n1CC1CC1` (centres undefined): 127.1%; for `COCCN1CCC(c2nc3c([nH]2)CC(C)(C)CNC3=O)C1` (centres undefined): -9.937%.

Turning to `CCC1CCCCN1C(=O)Cn1cnc(C#N)n1` (centres undefined), the “Percent Effect” value is reported as -4.598%. The figure for `COCC(=O)N1CCC2(CCC2NS(=O)(=O)c2ccccc2)CC1` (centres undefined) is 2.757%; for `CCNC(=O)NCC(CC)(OC)c1ccccc1` (centres undefined) it is 2.354%. Turning to `CN1CCC(Cc2noc(-c3cn(Cc4ccccc4Cl)nn3)n2)CC1`, the “Percent Effect” value worked out at 21.53%. Take `COCc1nc(C(=O)N2CCCC(n3ccnc3C)C2)cs1` (centres undefined): the “Percent Effect” value amounted to 95.68%. The figure for `Cn1nc(CNc2ncccn2)c2c1CN(c1cnccn1)CC2` is 89.69%. The same measure for `CN(C)c1cc2c(nn1)CCN(C(=O)c1cc3ccccc3o1)C2`: 1.758%. The same measure for `Clc1ccc(OCCNC2(c3ccc(Br)cc3)CCOCC2)cc1`: 18.48%; for `COc1ccccc1OCCN1CCCC(c2cc(C(N)=O)[nH]n2)C1` (centres undefined): -3.836%; for `COCCN1CCCC12CCCN(c1nncs1)C2` (centres undefined): 14.36%.

Regarding `CNC(=O)NC(=O)CN1CCN(CC2CC2)c2ccccc21`, the “Percent Effect” value is on record as 5.416%. The figure for `O=C(c1n[nH]cc1Cl)N1CCCC(n2nnc3cc(F)ccc32)C1` (centres undefined) is 121.3%.

As to `CCCc1n[nH]c(=O)n1[C@@H](CC)c1ccccc1`, the “Percent Effect” value stood at 92.4%. The figure for `NC(=O)c1cccc(C2CCN(c3ncccn3)CC2)n1` is 105.7%. The same measure for `O=C(c1ccc(-c2cc[nH]n2)cc1)N1CC[C@H](CO)[C@H](O)C1`: 0.4%; for `COc1ncccc1C(=O)NCC(C)Oc1cccnc1` (centres undefined): -11.32%.
